Measurements from the supplement of paper PMC11732987, “Enantioselective OTUD7B fragment discovery through chemoproteomics screening and high-throughput optimisation” (Communications Chemistry, 2025).

Experiments:
Assay in all cases: log2 ratio of Biotin-Ahx-Ub-VS probe labelling (fragment/DMSO); higher = less target engagement (more negative = stronger competition), active = hit call of the paper (q ≤ 0.05, log2 ratio ≤ -1)
Details in all cases: compound concentration: 200 uM; treatment time: 3 h
[1] = biological target: T1, USP42 (UniProt Q9H9J4)
T1 sequence (whole entry): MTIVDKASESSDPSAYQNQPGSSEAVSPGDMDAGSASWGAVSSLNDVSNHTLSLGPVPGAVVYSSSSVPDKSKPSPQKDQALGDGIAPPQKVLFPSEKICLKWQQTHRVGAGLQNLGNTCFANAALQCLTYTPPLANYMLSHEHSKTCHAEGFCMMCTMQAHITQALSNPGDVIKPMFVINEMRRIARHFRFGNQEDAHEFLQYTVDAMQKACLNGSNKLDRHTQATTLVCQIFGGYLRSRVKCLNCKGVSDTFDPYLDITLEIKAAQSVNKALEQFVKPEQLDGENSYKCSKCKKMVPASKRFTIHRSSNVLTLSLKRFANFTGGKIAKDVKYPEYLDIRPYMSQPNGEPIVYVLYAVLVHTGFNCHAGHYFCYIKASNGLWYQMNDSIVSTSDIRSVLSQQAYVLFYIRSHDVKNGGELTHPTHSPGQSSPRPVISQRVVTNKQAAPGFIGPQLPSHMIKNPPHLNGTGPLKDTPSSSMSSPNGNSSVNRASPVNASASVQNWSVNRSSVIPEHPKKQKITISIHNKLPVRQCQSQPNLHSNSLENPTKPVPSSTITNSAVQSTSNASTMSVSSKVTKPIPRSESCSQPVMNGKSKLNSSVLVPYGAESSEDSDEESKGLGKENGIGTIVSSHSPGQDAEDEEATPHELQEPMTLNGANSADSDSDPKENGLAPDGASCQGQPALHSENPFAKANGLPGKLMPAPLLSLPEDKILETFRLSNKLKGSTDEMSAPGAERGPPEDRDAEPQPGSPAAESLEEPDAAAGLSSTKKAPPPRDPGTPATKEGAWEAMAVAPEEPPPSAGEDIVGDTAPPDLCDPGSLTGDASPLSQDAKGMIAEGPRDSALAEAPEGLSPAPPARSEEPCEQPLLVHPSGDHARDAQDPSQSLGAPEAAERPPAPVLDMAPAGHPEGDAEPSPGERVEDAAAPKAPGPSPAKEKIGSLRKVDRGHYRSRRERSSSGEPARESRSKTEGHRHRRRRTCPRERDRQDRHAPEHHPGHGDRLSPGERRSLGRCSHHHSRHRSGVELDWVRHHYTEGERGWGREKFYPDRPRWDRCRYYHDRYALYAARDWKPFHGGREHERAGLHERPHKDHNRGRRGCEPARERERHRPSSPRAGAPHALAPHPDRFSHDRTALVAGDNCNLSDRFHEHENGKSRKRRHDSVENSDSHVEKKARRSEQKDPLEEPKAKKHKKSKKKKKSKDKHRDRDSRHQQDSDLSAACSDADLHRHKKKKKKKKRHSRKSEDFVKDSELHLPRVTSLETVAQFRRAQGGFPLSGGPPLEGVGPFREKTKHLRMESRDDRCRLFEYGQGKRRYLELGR
Method in brief: (§1)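 In triplicate, 495 µg of HEK293T lysate per sample was incubated with fragment at 200 µM or vehicle for 3 h. Biotin-Ahx-Ub-VS was then added to 0.5 µM final for 1 h, and labelled DUBs were captured with NeutrAvidin, digested with LysC and trypsin, and measured by diaPASEF LC-MS/MS. Data are average log2 fragment/vehicle ratios by unpaired t-test from global-median-normalised Spectronaut label-free quantities, restricted to proteins with ≥2 unique peptides.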

[2] = biological target: USP46 (UniProt P62068)
Method in brief: as §1

[3] = biological target: T2, USP47 (UniProt Q96K76)
T2 sequence (whole entry): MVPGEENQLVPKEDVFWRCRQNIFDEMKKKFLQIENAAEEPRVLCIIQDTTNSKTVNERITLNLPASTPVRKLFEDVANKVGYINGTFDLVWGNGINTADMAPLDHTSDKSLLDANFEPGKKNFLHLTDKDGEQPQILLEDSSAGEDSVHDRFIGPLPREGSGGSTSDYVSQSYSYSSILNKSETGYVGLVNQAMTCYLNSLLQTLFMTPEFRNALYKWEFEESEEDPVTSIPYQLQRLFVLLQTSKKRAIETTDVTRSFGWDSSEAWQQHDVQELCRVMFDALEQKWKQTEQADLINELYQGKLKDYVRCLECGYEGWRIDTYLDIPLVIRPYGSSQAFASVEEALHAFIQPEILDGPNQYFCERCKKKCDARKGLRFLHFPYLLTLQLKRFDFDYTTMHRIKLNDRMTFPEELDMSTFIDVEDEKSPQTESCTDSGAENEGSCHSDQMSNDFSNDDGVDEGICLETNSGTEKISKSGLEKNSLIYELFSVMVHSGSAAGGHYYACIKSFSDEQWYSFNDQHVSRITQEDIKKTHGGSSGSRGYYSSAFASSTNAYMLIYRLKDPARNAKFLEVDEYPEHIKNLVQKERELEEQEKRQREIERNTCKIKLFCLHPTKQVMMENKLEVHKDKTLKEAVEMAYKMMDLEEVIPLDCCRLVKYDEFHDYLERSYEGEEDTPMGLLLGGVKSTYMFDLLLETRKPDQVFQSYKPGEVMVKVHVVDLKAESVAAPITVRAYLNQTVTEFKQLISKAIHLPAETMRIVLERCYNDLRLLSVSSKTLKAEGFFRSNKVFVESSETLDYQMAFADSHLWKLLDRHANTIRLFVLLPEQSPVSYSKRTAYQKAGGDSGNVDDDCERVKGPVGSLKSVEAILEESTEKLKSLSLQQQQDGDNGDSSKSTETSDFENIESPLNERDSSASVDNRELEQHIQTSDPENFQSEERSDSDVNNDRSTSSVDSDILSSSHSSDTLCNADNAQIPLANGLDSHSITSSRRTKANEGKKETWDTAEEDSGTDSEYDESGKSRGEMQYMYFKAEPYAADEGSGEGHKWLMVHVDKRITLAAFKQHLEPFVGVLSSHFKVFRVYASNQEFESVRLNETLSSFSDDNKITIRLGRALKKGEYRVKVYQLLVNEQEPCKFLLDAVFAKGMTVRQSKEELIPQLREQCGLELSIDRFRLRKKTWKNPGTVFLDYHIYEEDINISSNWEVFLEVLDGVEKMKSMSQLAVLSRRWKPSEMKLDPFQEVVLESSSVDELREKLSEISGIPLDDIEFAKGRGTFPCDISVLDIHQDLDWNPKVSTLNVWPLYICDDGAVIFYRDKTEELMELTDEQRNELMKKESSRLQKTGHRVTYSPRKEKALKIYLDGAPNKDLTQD
Method in brief: as §1

[4] = biological target: T3, USP48 (UniProt Q86UV5)
T3 sequence (whole entry): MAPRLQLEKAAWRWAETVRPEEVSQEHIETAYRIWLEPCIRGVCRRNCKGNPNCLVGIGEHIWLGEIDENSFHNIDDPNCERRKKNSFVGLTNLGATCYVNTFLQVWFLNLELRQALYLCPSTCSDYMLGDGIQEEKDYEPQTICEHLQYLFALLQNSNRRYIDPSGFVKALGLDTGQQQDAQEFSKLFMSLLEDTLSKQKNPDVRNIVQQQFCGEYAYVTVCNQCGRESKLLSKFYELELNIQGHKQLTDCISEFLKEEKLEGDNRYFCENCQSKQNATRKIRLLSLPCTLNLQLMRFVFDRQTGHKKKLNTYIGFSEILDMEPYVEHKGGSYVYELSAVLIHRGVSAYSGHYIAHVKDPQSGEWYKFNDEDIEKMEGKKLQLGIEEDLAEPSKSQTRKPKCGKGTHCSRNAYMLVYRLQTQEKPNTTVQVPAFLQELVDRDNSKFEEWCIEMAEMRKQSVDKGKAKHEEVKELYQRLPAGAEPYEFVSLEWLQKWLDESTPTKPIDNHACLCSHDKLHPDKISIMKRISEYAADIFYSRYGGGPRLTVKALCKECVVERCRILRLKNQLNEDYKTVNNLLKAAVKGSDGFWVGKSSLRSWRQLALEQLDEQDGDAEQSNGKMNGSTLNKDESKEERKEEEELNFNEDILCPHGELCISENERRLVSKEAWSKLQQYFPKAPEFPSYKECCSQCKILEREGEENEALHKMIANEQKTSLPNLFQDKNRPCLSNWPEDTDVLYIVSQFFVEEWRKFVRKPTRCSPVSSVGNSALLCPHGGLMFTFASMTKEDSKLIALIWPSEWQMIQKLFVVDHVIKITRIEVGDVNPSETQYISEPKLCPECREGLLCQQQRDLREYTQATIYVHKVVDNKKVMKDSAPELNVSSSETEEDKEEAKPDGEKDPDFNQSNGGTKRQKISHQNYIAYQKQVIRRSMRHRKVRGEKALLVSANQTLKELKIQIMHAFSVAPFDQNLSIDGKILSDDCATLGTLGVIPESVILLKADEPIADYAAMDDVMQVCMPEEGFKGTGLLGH
Method in brief: as §1

[5] = biological target: T4, USP5 (UniProt P45974)
T4 sequence (whole entry): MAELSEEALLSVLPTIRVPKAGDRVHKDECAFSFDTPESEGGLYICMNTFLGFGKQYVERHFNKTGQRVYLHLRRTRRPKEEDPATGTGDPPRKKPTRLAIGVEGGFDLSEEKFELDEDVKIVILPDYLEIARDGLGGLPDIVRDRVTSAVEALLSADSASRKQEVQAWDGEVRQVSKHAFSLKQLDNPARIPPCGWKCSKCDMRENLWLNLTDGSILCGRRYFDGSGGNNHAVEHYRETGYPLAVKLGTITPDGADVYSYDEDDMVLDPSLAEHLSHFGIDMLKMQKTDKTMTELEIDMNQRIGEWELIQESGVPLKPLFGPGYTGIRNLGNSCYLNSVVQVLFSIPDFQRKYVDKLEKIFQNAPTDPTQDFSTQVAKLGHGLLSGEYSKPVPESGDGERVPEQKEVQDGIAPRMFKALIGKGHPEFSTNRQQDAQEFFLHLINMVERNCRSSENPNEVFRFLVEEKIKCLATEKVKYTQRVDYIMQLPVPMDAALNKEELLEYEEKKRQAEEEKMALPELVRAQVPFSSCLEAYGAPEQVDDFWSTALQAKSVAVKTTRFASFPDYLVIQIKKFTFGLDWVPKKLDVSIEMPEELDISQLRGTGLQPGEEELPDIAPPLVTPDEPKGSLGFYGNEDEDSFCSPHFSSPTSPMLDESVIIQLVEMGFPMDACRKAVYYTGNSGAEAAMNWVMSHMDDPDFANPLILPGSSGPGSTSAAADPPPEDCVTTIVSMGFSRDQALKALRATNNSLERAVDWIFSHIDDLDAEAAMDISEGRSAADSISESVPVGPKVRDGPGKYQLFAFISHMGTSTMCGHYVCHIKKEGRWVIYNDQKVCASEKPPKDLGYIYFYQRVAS
Method in brief: as §1

[6] = biological target: USP54 (UniProt Q70EL1)
Method in brief: as §1

[7] = biological target: USP7 (UniProt Q93009)
Method in brief: as §1

[8] = biological target: T5, USP8 (UniProt P40818)
T5 sequence (whole entry): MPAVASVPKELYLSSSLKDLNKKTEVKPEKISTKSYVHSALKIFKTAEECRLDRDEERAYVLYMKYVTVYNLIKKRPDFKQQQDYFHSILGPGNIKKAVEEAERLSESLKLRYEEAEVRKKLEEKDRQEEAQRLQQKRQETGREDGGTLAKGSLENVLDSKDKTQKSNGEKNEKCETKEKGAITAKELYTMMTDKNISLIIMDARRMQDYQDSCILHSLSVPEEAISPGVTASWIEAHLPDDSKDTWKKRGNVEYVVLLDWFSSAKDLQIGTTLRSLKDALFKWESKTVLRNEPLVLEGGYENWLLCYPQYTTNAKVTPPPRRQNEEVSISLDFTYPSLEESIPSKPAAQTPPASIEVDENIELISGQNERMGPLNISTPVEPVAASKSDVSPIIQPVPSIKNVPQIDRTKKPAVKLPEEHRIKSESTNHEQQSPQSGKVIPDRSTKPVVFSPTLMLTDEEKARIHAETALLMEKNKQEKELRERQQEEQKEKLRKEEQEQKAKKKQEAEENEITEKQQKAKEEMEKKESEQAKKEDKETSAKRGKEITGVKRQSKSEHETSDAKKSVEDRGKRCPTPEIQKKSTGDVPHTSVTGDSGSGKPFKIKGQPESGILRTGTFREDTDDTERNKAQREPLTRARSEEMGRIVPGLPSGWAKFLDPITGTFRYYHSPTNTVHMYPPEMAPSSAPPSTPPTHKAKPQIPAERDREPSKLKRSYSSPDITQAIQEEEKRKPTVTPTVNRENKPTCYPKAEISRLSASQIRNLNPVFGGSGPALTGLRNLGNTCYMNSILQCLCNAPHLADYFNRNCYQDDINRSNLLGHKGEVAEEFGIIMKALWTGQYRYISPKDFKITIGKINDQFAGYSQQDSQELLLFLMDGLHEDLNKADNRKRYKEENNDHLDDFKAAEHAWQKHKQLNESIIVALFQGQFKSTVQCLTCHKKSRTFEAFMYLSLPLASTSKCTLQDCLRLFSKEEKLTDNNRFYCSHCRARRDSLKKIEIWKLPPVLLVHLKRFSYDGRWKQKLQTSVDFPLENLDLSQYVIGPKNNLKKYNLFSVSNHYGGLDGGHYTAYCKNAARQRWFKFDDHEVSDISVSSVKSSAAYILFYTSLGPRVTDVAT
Method in brief: as §1

Measured: log2 ratio of Biotin-Ahx-Ub-VS probe labelling

Sequence of USP46 (P62068 whole entry): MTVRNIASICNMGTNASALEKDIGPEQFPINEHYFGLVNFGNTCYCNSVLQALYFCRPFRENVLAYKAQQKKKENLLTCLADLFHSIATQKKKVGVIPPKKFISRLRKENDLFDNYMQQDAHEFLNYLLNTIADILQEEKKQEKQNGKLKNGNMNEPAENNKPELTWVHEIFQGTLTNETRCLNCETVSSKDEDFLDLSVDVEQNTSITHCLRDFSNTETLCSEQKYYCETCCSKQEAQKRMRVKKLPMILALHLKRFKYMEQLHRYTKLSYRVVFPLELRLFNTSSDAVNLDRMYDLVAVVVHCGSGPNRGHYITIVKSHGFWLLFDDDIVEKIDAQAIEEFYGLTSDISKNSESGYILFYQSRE
Sequence of USP54 (Q70EL1 whole entry): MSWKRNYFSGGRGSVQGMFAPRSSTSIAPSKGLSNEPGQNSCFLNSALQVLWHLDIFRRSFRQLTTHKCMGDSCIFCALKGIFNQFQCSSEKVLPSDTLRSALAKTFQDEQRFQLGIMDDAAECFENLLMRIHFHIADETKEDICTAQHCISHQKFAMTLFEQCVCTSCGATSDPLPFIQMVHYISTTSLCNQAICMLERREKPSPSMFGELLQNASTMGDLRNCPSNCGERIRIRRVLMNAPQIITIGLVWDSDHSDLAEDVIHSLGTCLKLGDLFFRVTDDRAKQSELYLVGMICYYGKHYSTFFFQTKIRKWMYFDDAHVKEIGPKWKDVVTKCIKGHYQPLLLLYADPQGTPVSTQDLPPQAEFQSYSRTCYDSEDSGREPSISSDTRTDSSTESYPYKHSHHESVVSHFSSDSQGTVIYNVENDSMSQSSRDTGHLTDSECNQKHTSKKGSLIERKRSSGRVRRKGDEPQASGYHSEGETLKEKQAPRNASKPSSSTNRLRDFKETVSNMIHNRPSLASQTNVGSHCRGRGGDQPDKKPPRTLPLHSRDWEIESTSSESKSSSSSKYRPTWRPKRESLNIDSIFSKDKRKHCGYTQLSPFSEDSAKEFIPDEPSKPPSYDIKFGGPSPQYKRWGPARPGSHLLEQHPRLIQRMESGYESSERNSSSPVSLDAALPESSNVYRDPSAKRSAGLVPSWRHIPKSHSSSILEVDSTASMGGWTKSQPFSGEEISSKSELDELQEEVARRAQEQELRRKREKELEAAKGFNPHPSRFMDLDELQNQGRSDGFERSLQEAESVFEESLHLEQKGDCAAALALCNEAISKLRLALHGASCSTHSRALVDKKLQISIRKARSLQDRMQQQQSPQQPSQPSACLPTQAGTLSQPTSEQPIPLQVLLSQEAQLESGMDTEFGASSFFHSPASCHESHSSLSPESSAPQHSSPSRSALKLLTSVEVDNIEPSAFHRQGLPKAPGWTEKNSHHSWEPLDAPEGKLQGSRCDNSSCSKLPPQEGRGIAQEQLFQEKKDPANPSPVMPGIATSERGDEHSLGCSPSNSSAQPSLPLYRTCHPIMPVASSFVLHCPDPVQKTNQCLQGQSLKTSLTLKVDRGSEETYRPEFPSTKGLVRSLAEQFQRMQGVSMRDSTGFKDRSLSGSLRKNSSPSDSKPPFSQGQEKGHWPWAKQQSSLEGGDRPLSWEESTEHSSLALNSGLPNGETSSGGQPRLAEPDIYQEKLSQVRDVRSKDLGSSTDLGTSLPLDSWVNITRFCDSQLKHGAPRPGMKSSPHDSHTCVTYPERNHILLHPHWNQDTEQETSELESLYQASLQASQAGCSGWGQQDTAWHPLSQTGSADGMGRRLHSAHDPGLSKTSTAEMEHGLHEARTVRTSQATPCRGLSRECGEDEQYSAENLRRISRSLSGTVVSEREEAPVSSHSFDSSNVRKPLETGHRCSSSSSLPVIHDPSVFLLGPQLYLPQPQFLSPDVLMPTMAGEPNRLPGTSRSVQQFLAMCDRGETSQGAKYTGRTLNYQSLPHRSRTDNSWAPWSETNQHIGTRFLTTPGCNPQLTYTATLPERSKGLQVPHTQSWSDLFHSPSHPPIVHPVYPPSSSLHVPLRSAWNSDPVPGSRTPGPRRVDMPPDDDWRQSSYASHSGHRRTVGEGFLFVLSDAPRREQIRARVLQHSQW
Sequence of USP7 (Q93009 whole entry, looked up): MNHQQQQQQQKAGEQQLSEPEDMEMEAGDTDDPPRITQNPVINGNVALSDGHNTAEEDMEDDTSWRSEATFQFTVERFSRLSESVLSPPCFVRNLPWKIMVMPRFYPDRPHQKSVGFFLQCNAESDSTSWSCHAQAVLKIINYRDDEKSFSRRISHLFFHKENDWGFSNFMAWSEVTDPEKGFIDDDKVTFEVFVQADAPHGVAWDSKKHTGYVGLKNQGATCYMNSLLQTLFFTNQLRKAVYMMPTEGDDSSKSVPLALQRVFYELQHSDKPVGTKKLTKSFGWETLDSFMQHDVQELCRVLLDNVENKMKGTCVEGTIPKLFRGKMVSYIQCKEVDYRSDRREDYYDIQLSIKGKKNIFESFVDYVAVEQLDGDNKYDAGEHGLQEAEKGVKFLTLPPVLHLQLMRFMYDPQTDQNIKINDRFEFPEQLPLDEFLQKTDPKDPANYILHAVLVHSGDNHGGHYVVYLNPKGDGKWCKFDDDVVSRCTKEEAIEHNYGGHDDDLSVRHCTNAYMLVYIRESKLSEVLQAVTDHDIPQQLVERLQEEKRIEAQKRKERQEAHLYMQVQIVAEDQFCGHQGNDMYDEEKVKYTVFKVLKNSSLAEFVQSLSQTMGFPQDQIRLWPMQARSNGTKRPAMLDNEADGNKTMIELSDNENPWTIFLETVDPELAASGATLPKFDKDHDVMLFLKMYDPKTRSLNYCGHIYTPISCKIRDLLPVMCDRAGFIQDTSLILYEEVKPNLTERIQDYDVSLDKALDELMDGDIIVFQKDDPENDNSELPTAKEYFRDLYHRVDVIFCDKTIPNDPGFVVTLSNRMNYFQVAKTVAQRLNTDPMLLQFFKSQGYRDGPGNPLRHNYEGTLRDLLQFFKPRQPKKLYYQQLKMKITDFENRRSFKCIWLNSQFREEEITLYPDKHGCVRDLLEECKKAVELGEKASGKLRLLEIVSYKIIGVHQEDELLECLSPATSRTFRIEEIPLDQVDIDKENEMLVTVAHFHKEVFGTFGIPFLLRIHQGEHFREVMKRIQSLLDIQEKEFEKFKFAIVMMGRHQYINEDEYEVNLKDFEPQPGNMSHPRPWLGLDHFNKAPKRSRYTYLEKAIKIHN

C#Cc1cccc(NC(=O)CCl)c1
inactive: [1] 0.466 | [2] -0.0515 | [3] -0.468 | [4] -0.362 | [5] -0.268 | [6] -0.249 | [7] -0.56 | [8] -0.179
